Several values for one entry are separate records, joined by “and”; a condition that tells them apart may be missing. Equal values may be shown once. A structure can be active in one record and inactive in another. Activity calls are given as the source filed them. Rule for the calls: active = hit-call score of the fitted dose curve at least 0.9, where 1 is the maximum; inactive = score below 0.9.

Here are results for 39 compounds from PubChem BioAssay (EPA / NIEHS).

The assay can be described thus: APR_HepG2_CellLoss_72hr: Apredica 72-hour HepG2 Assay for Cell Loss (AID 2282915). The note with it: high-content imaging. As to the method:
APR_HepG2_72hr is a cell-based, multiplexed-readout assay that uses HepG2, a human liver cell line, with measurements taken at 72 hours after chemical dosing in a 384-well plate.APR_HepG2_CellLoss_72hr is one of 10 assay component(s) measured or calculated from the APR_HepG2_72hr assay. It is designed to make measurements of cell number, a form of viability reporter, as detected with fluorescence intensity signals by HCS Fluorescent Imaging technology.Data from the assay component APR_HepG2_CellLoss_72hr was analyzed into 1 assay endpoint. This assay endpoint, APR_HepG2_CellLoss_72hr, was analyzed with bidirectional fitting relative to DMSO as the negative control and baseline of activity. Using a type of viability reporter, measures of all nuclear dna for gain or loss-of-signal activity can be used to understand the viability at the cellular-level. Furthermore, this assay endpoint can be referred to as a secondary readout, because this assay has produced multiple assay endpoints where this one serves a viability function. To generalize the intended target to other relatable targets, this assay endpoint is annotated to the cell cycle intended target family, where the subfamily is proliferation.
Cells were treated with dimethyl sulfoxide (DMSO) as a solvent control at a final concentration of 0.5% v/v or with compounds in DMSO with a resulting final DMSO concentration of 0.5% v/v. Compound treatment was done at concentrations of 0.39, 0.78, 1.56, 3.12, 6.24, 12.5, 25, 50, 100, and 200 uM in duplicate on each plate. Cells were treated with compounds for 1, 24, or 72 hr. Carbonyl […] m-chloro-phenylhydrazone (CCCP) and taxol were used as positive controls for mitochondrial function and cytoskeletal stability, respectively; DMSO served as the negative control for this experiment. Cells were fixed by the direct addition of 50 uL formaldehyde in Hank's Balanced Salt Solution (HBSS) to a final concentration of 3.7%. After incubation in the fixation medium for 30 min at room temperature (293-298 K), cells were rinsed twice with HBSS and treated with cell permeabilization buffer (16 uL of 0.5% Triton X-100) for 10 min at room temperature (293-298 K) before labeling. For mitochondrial membrane potential and mitochondrial measurements, pre-fixed cells were incubated with 50 uL of MitoTracker Red CMXRos (Invitrogen) at a concentration of 250 nM for 30 min before fixation. In the remaining cases, post-fixed cells were labeled by incubation with a multiplexed mixture of primary antibodies in HBSS for 60 min at room temperature (293-298 K) to detect immunoreactivity of c-Jun (1:500), phospho-histone H3 (1:100), phospho-histone H2A.x (1:200), p53 (1:400), alpha-tubulin (1:200) and Hoechst 33342 (2 ug/mL). Cells were labeled for multiplexed imaging on two separate plates: a) Hoechst 33342, MitoTracker Red, phospho-histone H3, and alpha-tubulin, and b) Hoechst 33342, phospho-histone H2A.x, and c-Jun. A final rinse with HBSS (50 uL) was performed before analysis. The primary and secondary antibodies for the proteins were phospho-histone H3 (rabbit anti-phospho-histone H3 and FITC-donkey anti-rabbit IgG), phospho-histone H2A.x (mouse anti-phospho-histone H2A.x and FITC-donkey anti-mouse IgG), c-Jun (rabbit anti-phospho-c-Jun and Cy3-donkey anti-rabbit IgG), p53 (sheep anti-p53 and Cy5-donkey anti-sheep IgG), alpha-tubulin (mouse anti-alpha-tubulin and Cy5-donkey anti-mouse IgG). These antibodies are available as the CellCiphr HepG2 assay kit (Millipore).Digital images of each well were captured using a Cellomics ArrayScan VTI (Thermo Scientific Cellomics) (0.8 NA objective, 0.63x optical coupler, and XF-93 filter set) at 20x magnification. The images were acquired using the autofocus feature of the ArrayScan instrument, which entails the following steps. First, the camera focuses on channel 1 (Hoechst 33342), where nuclei are identified. Second, a Z offset of 1 um is used for capturing mitochondria (MitoTracker Red). […]
For `CNC(=S)S`, the half-maximal activity concentration (AC50) was 36.7 µM (active). As for `COc1ccc(C(c2ccc(OC)cc2)C(Cl)(Cl)Cl)cc1`, the concentration at half-maximal activity (AC50) is 72.7 µM (active).

`CCCCOC(=O)c1ccccc1C(=O)OCCCC`: the outcome was inactive. For `Cc1ccc(-c2c(Cl)nc(C#N)n2S(=O)(=O)N(C)C)cc1`, the AC50 is 65.4 µM (active). As for `Oc1ccccc1-c1ccccc1`, the result was inactive. For the compound `OC(c1ccc(Cl)cc1)(c1cncnc1)c1ccccc1Cl` (stereo not given), the AC50 is 10.4 µM (active). `CCCN(CCC)c1c([N+](=O)[O-])cc(S(N)(=O)=O)cc1[N+](=O)[O-]`: the AC50 was 38.6 µM (active) and 39.2 µM (active) and 46.7 µM (active); the compound was classed as inactive. Turning to `COc1cnc(OC)n2nc(NS(=O)(=O)c3c(OCC(F)F)cccc3C(F)(F)F)nc12`, the compound was called inactive. Regarding `CCCCNC(=O)n1c(NC(=O)OC)nc2ccccc21`, the AC50 is 8.47 µM (active).

Consider `N#Cc1cc(Br)c(O)c(Br)c1`, for which the AC50 was 101 µM (active). For `CCOC(=O)CC(SP(=S)(OC)OC)C(=O)OCC` (stereo not given), the AC50 is 109 µM (active).

On to `COP(=S)(OC)Oc1nc(Cl)c(Cl)cc1Cl`, for which the AC50 is 151 µM (active). Take `COC(=O)N(OC)c1ccccc1COc1ccn(-c2ccc(Cl)cc2)n1`: the AC50 was 1.44 µM (active). For `N#CC(CCc1ccc(Cl)cc1)(Cn1cncn1)c1ccccc1` (stereo not given), the result was inactive. `C#CCOS(=O)OC1CCCCC1Oc1ccc(C(C)(C)C)cc1` (stereo not given): the AC50 was 3.12 µM (active). For `CCNc1nc(Cl)nc(NCC)n1`, the call was inactive. For the compound `CC(C)(C)c1ccc(CSc2cnn(C(C)(C)C)c(=O)c2Cl)cc1`, the AC50 was 8.33 µM (active).

On to `CNC(=O)ON=CC(C)(C)SC`, for which the outcome was inactive.

In the case of `C=CCC1=C(C)[C@@H](OC(=O)[C@@H]2[C@@H](C=C(C)C)C2(C)C)CC1=O`, the AC50 is 102 µM (active). As to `CCON=C(CC)C1=C(O)CC(c2c(C)cc(C)cc2C)CC1=O` (stereo not given), the call was inactive.

Take `CC1COC(Cn2cncn2)(c2ccc(Oc3ccc(Cl)cc3)cc2Cl)O1` (stereo not given): the AC50 was 10.6 µM (active). Take `CCOC(=O)C(Cl)Cc1cc(-n2nc(C)n(C(F)F)c2=O)c(F)cc1Cl` (stereo not given): the compound was called inactive.

For `O=C(Nc1ccccc1)Nc1ccnc(Cl)c1`, the AC50 is 53.8 µM (active). As for `COc1nc(C)nc(NC(=O)NS(=O)(=O)c2ccccc2CCC(F)(F)F)n1`, the call was inactive. For `CON(C)C(=O)Nc1ccc(Cl)c(Cl)c1`, the result was inactive. With `CN(C)C(=S)SSC(=S)N(C)C`, the AC50 was 0.153 µM (active). For the compound `CCc1nn(C)c(C(=O)NCc2ccc(C(C)(C)C)cc2)c1Cl`, the AC50 was 20.7 µM (active). Consider `C=CCC1=C(C)C(OC(=O)C2C(C=C(C)C)C2(C)C)CC1=O` (stereo not given), for which the AC50 was 57.1 µM (active) [middle of 4 runs].

As to `CC(C)Oc1cc(-n2nc(C(C)(C)C)oc2=O)c(Cl)cc1Cl`, the AC50 is 58.9 µM (active). Same read-out and setting: the same measure for `CCOP(=S)(OCC)SCn1c(=O)oc2cc(Cl)ccc21`: 61.4 µM (active).

As to `O=C(O)c1nc(Cl)ccc1Cl`, the outcome was inactive. Consider `CCCC1COC(Cn2cncn2)(c2ccc(Cl)cc2Cl)O1` (stereo not given), for which the AC50 was 76 µM (active). `COP(N)(=O)SC` (stereo not given): the call was inactive.

As for `Fc1ccc(Oc2ccnc3cc(Cl)cc(Cl)c23)cc1`, the AC50 was 76.2 µM (active).

`CCOc1cc(Oc2ccc(C(F)(F)F)cc2Cl)ccc1[N+](=O)[O-]`: the AC50 was 31.5 µM (active). On to `N#Cc1nn(-c2c(Cl)cc(C(F)(F)F)cc2Cl)c(N)c1S(=O)C(F)(F)F` (stereo not given), for which the AC50 is 63.1 µM (active). Regarding `O=C(O)COc1nc(Cl)c(Cl)cc1Cl`, the compound was classed as inactive.

In the case of `CCNc1nc(Cl)nc(NC(C)C)n1`, the result was inactive.

As to `CC1=C(C(=O)Nc2ccccc2)SCCO1`, the result was inactive.
